This is an account of results in ChEMBL document CHEMBL2218924, “A broad activity screen in support of a chemogenomic map for kinase signalling research and drug discovery” (Biochem J, 2013).

For the assay, the target named is T1, Testis-specific serine/threonine-protein kinase 2 (Homo sapiens) (UniProt Q96PF2).
T1 sequence (whole entry): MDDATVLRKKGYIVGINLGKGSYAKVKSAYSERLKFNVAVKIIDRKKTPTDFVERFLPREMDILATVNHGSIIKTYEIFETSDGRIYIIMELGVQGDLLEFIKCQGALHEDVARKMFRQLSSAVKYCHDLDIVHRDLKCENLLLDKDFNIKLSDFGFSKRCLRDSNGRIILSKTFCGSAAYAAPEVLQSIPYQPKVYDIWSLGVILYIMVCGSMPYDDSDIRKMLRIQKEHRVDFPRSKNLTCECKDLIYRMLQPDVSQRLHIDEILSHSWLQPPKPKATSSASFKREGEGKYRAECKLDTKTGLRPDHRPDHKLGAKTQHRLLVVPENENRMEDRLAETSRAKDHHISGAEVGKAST
The note with it: at 1 µM.
As usually defined, the residual activity is the signal under treatment as a percentage of the control signal. For the molecule `CCCC(=O)Oc1ccc2[nH]c(C(=O)c3cc4ccccc4[nH]3)cc2c1`, the residual activity came out at 96%. The result for `O=C(Nc1cccc(Nc2cc(Nc3cccc(C(F)(F)F)c3)ncn2)c1)C1CC1` reads 91%; that for `COc1ccc(CNc2nc(N(CCO)CCO)nc3c2ncn3C(C)C)cc1`, 98%. For the molecule `CCC(=O)Nc1ccc2ncnc(Nc3cccc(Br)c3)c2c1`, the residual activity was 95%. The result for `O=C1NC(=O)/C(=C/c2ccc3c(c2)OC(F)(F)O3)S1` reads 93%; that for `Nc1ncnc2c1c(-c1ccc(Oc3ccccc3)cc1)cn2C1CCCC1`, 86%.

On to `O=C1Cc2c([nH]c3ccc(Br)cc23)-c2ccccc2N1`, for which the residual activity was determined as 96%. The value for `CC(C)[C@H](CO)Nc1nc(Nc2cc(N)cc(Cl)c2)c2ncn(C(C)C)c2n1` was 91%; that for `O=C(c1cc2cc(O)ccc2[nH]1)c1cc2cc(O)ccc2[nH]1` was 77%.

In the case of `O=C(NC(NC(=S)Nc1ccc(F)c([N+](=O)[O-])c1)C(Cl)(Cl)Cl)C(c1ccccc1)c1ccccc1` (stereo unspecified), the residual activity was found to be 102%. For `CN(C)c1ccc(/C=C2\C(=O)Nc3ccccc32)cc1`, the residual activity stood at 92%. For the molecule `Fc1ccc(-c2nc3n(c2-c2ccncc2)CCS3)cc1`, the residual activity stood at 85%.

For the molecule `Oc1c2ccccc2c2c3c(cccc13)N=N2`, the residual activity amounted to 92%.

In the case of `COc1cc2ncnc(Nc3ccc(Oc4ccccc4)cc3)c2cc1OC`, the residual activity was determined as 97%. The value for `Cc1cc(Nc2nc(-c3ccccc3)nc3ccccc23)n[nH]1` was 96%; that for `CC(C)n1cnc2c(NCc3ccccc3)nc(NCCCO)nc21` was 86%; that for `c1ccc2c(-c3ccncc3)c[nH]c2c1` was 100%.

Regarding `Ic1cccc(CSc2nnc(-c3ccncc3)o2)c1`, the residual activity turned out to be 87%. The result for `c1ccc(-c2cnc(Nc3ccc(OCCN4CCCC4)cc3)s2)cc1` reads 100%.

For `O=C(O)c1ccc2c3c1cccc3c(=O)n1c3ccccc3nc21`, the residual activity was determined as 118%.

With `O=c1cc(N2CCOCC2)oc2c1ccc1ccccc12`, the residual activity was found to be 95%.
